In PubChem BioAssay (NCI):
This is part of a sample that, as a whole, favours compounds with a hit. Of some 83,000 tested, about 20% had one in any assay.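 Step 1: grow cells in 96-well plates. Step 2: add test compound at a single concentration. Step 3: incubate 48 h. Step 4: record percent growth.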 Values without a mark were called inactive. Active and inactive are the calls of the source. Rule for the calls: active = growth percent below 10; inactive = the rest.

Tests used:
Test in all cases: NCI-60 one-dose screen, 48 h (100 = growth as untreated, 0 = no growth, -100 = all killed)
Conditions in all cases: 10 µM unless noted
RPMI-8226 leukemia = tested on: RPMI-8226 leukemia
OVCAR-8 ovarian = tested on: OVCAR-8 ovarian
OVCAR-5 ovarian = tested on: OVCAR-5 ovarian
OVCAR-4 ovarian = tested on: OVCAR-4 ovarian
SK-OV-3 ovarian = tested on: SK-OV-3 ovarian
IGROV1 ovarian = tested on: IGROV1 ovarian
HS 578T breast = tested on: HS 578T breast
NCI/ADR-RES ovarian = tested on: NCI/ADR-RES ovarian
T-47D breast = tested on: T-47D breast
OVCAR-3 ovarian = tested on: OVCAR-3 ovarian

Compound | growth (RPMI-8226 leukemia) | growth (OVCAR-8 ovarian) | growth (OVCAR-5 ovarian) | growth (OVCAR-4 ovarian) | growth (SK-OV-3 ovarian) | growth (IGROV1 ovarian) | growth (HS 578T breast) [%] | growth (NCI/ADR-RES ovarian) | growth (T-47D breast) | growth (OVCAR-3 ovarian) [%]
N#Cc1ccc(NC(=O)Nc2ccc(Oc3ccc(NC(=O)Nc4ccc(C#N)cc4)cc3)cc2)cc1 | -56.2% (active) | 31% | 47.4% | 33.8% | 58.7% | -21.5% (active) | 38.9 | 48.9% | 2.9% (active) | –
O=C(/C(=C/c1ccc([N+](=O)[O-])cc1)c1ccccc1)c1ccccc1 | -10.5% (active) | 8.51% (active) | 76.3% | 57.8% | 92.7% | 74.1% | 57.9 | 46.5% | 72% | –
COc1ccc(OC)c2c1[nH]c(=O)c1c3ccccc3cn21 | -21.8% (active) | -80.7% (active) | -45.1% (active) | -29% (active) | -86% (active) | -60.7% (active) | – | -6.09% (active) | -48.3% (active) | –
COc1ccc(-c2c3c(nn2-c2ccc(N)cc2)CCc2cnoc2-3)cc1OC | 60% | 65% | 94.1% | 102% | 124% | 97.6% | – | – | 97% | 83.1
Cc1ccc(NC(=O)COC(=O)c2ccc(S(=O)(=O)N3CCCCCC3)cc2)cc1 | 97.6% | 98.8% | 84% | 105% | 79.4% | 101% | 113 | 105% | 5.22% (active) | –
COc1ccc(-n2nc3c(c2-c2ccc(OC)c(OC)c2)-c2oncc2CC3)cc1 | 56.7% | 84.7% | 99.5% | 86.1% | 106% | 99.1% | – | 80.6% | 71% | 76.4
Cn1cc(-c2csc(-c3c[nH]c4ncccc34)n2)c2cc(F)cnc21 | 70.3% | 77.5% | 87.1% | 62.4% | 81.8% | 66.5% | – | 63% | 43.7% | 87.8
Cc1nc2cc(NC(=O)CN3CCN(CCN4C(=O)c5cccc6cccc(c56)C4=O)CC3)ccc2s1 | 28.9% | 30.2% | 72% | 61.4% | 66.3% | 44% | 69.5 | 45.9% | 50.7% | –
COc1cc2cn3c4ccc(O)cc4nc(N)c3c2cc1OC | 19.9% | 29.6% | 45.3% | 38.7% | 27.2% | 33.9% | – | 42.4% | 12.5% | –
COc1ccc2nc(-c3ccc(-n4cncc4-c4ccc(OC)c(N)c4)cc3)sc2c1 | 88.2% | 96.8% | 108% | 87% | 117% | 113% | 101 | 115% | 102% | –
Cn1cc(-c2nc(-c3c[nH]c4ncc(F)cc34)cs2)c2cccnc21 | 100% | 105% | 93.4% | 82.2% | 109% | 108% | – | 100% | 59.9% | 117
COc1cccc(C2C(C#N)=C(N)Oc3cc(OC)ccc32)c1 (configuration not stated) | 9.12% (active) | 3.88% (active) | 34.4% | 59.3% | 3.13% (active) | 10.9% | 11.3 | 3.99% (active) | 55.8% | –
CC(=O)O[C@H]1C(=O)[C@@]2(C)C([C@H](OC(=O)c3ccccc3)[C@]3(O)C[C@H](OC(=O)[C@H](O)[C@@H](NC(=O)c4ccccc4)c4ccccc4)C(C)=C1C3(C)C)[C@]1(OC(C)=O)CO[C@@H]1C[C@@H]2O (some centres not stated) | 3.77% (active) | 26.6% | 27.2% | 46.5% | 18.1% | 42% | 14.9 | – | 47.3% | –
CCCCCCCCCCSc1ncnc2nc[nH]c12 | 51.4% | 67.5% | 101% | 61.3% | 85% | 75.1% | 91.4 | 54.5% | 47.9% | –
O=C(Nc1ccc(C2=NCCCN2)cc1)Nc1ccc(C2=NCCCN2)cc1 | 53.2% | 89% | 101% | 64% | 110% | 110% | 79.5 | 94.4% | 73.6% | –
Cc1cc2cn3c4cccnc4[nH]c(=O)c3c2cc1C | -5.48% (active) | -46.1% (active) | 92.9% | 47.9% | 81% | 65% | – | 9.65% (active) | -21.3% (active) | 29.5
CC12CCCCC1C(C(N)=O)C(=O)O2 (configuration not stated) | 106% | 102% | 112% | 101% | 107% | 119% | 110 | 102% | 114% | –
Cn1[nH]cc(/C=N/C(N)=O)c1=O | 105% | 105% | 102% | 106% | 110% | 124% | 109 | 108% | 104% | –
COc1ccc2[nH]c(-c3ccccc3)cc2c1 | 48.5% | 103% | 109% | 81.3% | 110% | 100% | 105 | 113% | 72% | –
C/C(=C\CCc1ccsc1)CC/C=C(\C)CCCN1CCN(CCO)CC1 | -18.9% (active) | 59.3% | 71.8% | 41.9% | 77.4% | 52.8% | 49.5 | 56.3% | 36.2% | –
O=C(C(=O)N1CCOCC1)c1ccc(OC2OC(CO)C(O)C(O)C2O)cc1 (configuration not stated) | 111% | 100% | 98.2% | 116% | 100% | 117% | 125 | 113% | 96% | –
Cc1cc(NC(=O)Nc2cccc3ccccc23)no1 | 102% | 105% | 98.9% | 103% | 103% | – | 107 | 103% | 87.6% | 113
NC(=O)SCC(=O)Nc1ccccc1-c1ccccc1 | 99.8% | 111% | 104% | 111% | 131% | 133% | – | 106% | 132% | –
COc1ccc(-c2cncn2-c2ccc(-c3nc4cc(OC)c(OC)c(OC)c4s3)cc2)cc1N | 62.2% | 37.1% | 96.4% | 46.7% | 103% | – | 74.7 | 52.4% | 50.5% | 44.2
O=C1OCC/C1=C\OCCCO/C=C1\CCOC1=O | 105% | 106% | 107% | 99.5% | 114% | – | 112 | 104% | 103% | 110
Nc1nc(SCC2(CCl)COC2)c2[nH]cnc2n1 | 96.4% | 95.8% | 100% | 86.8% | 92.9% | – | 89.4 | 109% | 100% | 109
CC(=O)Oc1c(C)c(OC(C)=O)c2c(c1C(C)=O)OC1CC(=O)C(C(C)=O)=C(O)C21C (configuration not stated) | 78.3% | 105% | 102% | 99% | 98.2% | – | 109 | 80.7% | 103% | 118
O=C(O)C(=O)O | 94.4% | 75.8% | 56.8% | 99.8% | 95.7% | – | 100 | -36.5% (active) | 94.4% | 114
